# Source: PubChem BioAssay (EPA / NIEHS)
# Active and inactive are the calls of the source. How the source made its calls: active means hit-call score of the fitted dose curve at least 0.9, where 1 is the maximum; inactive means score below 0.9.
# What was measured:
# [1] = BSK_CASM3C_SRB: Viability Assessment in the BioMAP Diversity Plus: CASM3C Assay (AID 2283050); details: primary human coronary artery smooth muscle cells;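 further: total protein by SRB staining as cytotoxicity measure in parallel cultures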
# [2] = read-out: Thrombomodulin, THBD (gene 7056); test: BSK_CASM3C_Thrombomodulin: BioMAP Diversity Plus: CASM3C Assay for Thrombomodulin Biomarker Activity (AID 2283051); details: primary human coronary artery smooth muscle cells; actives raise or lower the signal;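 further: thrombomodulin protein level measured by ELISA 24 h after dosing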
# [3] = read-out: Tissue Factor, F3 (gene 2152); test: BSK_CASM3C_TissueFactor: BioMAP Diversity Plus: CASM3C Assay for Tissue Factor Biomarker Activity (AID 2283052); details: primary human coronary artery smooth muscle cells; actives raise or lower the signal;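 further: cell surface tissue factor protein level read by ELISA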
# [4] = read-out: Urokinase-type plasminogen activator receptor (uPAR), PLAUR (gene 5329); test: BSK_CASM3C_uPAR: BioMAP Diversity Plus: CASM3C Assay for Urokinase-type plasminogen activator receptor (uPAR) Biomarker Activity (AID 2283054); details: primary human coronary artery smooth muscle cells; actives raise or lower the signal;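 further: cell-surface uPAR protein level quantified by ELISA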
# [5] = read-out: Vascular cell adhesion molecule 1 (VCAM1), VCAM1 (gene 7412); test: BSK_CASM3C_VCAM1: BioMAP Diversity Plus: CASM3C Assay for Vascular cell adhesion molecule 1 (VCAM1) Biomarker Activity (AID 2283055); details: primary human coronary artery smooth muscle cells; actives raise or lower the signal;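 further: VCAM-1 protein level quantified by ELISA on the cells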
# [6] = read-out: Collagen III, COL3A1 (gene 1281); test: BSK_hDFCGF_CollagenIII: BioMAP Diversity Plus: hDFCGF Assay for Collagen III Biomarker Activity (AID 2283056); details: primary human foreskin fibroblasts; actives raise or lower the signal
# Procedure, shortened: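 Response relative to DMSO, fitted in both directions, reflects ELISA-measured collagen III in human primary skin fibroblasts 24 h after compound addition.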
# [7] = read-out: Epidermal growth factor receptor (EGFR), EGFR (gene 1956); test: BSK_hDFCGF_EGFR: BioMAP Diversity Plus: hDFCGF Assay for Epidermal growth factor receptor (EGFR) Biomarker Activity (AID 2283057); details: primary human foreskin fibroblasts; actives raise or lower the signal
# Procedure, shortened: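 Primary human foreskin fibroblasts were exposed to compound for 24 h, after which cell-surface EGFR was quantified by ELISA. Activity was fitted bidirectionally against the DMSO negative control as baseline.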
# [8] = read-out: Interleukin-8 (IL8), CXCL8 (gene 3576); test: BSK_hDFCGF_IL8: BioMAP Diversity Plus: hDFCGF Assay for Interleukin-8 (IL8) Biomarker Activity (AID 2283058); details: primary human foreskin fibroblasts; actives raise or lower the signal
# Procedure, shortened: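 Fibroblast monolayers (human foreskin, hDFCGF) received test chemical for 24 h before ELISA detection of IL-8; either increases or decreases relative to DMSO count as activity.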
# [9] = read-out: Macrophage colony-stimulating factor (MCSF), CSF1 (gene 1435); test: BSK_hDFCGF_MCSF: BioMAP Diversity Plus: hDFCGF Assay for Macrophage colony-stimulating factor (MCSF) Biomarker Activity (AID 2283060); details: primary human foreskin fibroblasts; actives raise or lower the signal
# Procedure, shortened: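 fibroblasts (human foreskin, primary), 24 h post-dose; M-CSF by ELISA; bidirectional fit, DMSO = baseline.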
# [10] = BSK_hDFCGF_SRB: Viability Assessment in the BioMAP Diversity Plus: hDFCGF Assay (AID 2283061); details: primary human foreskin fibroblasts;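 further: cells exposed to compound for 24 h before the read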
# Procedure, shortened: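 SRB-based viability read on primary human skin fibroblasts at 24 h: TCA fixation, 0.1% dye, 560 nm. Gain or loss of signal is fitted against the DMSO negative control.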
# [11] = read-out: TIMP metallopeptidase inhibitor 1 (TIMP1), TIMP1 (gene 7076); test: BSK_hDFCGF_TIMP1: BioMAP Diversity Plus: hDFCGF Assay for TIMP metallopeptidase inhibitor 1 (TIMP1) Biomarker Activity (AID 2283062); details: primary human foreskin fibroblasts; actives raise or lower the signal
# Procedure, shortened: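 Bidirectional curve fitting against DMSO baseline yielded this endpoint, based on ELISA detection of TIMP-1 in primary human foreskin fibroblasts exposed to compound for 24 h.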
# [12] = read-out: Monokine induced gamma interferon (MIG), CXCL9 (gene 4283); test: BSK_hDFCGF_MIG: BioMAP Diversity Plus: hDFCGF Assay for Monokine induced gamma interferon (MIG) Biomarker Activity (AID 2283063); details: primary human foreskin fibroblasts; actives raise or lower the signal
# Procedure, shortened: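 Endpoint derived by bidirectional fitting relative to DMSO; MIG quantified via ELISA in primary human foreskin fibroblasts harvested 24 h after dosing.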
# [13] = read-out: Matrix Metallopeptidase 1 (MMP1), MMP1 (gene 4312); test: BSK_hDFCGF_MMP1: BioMAP Diversity Plus: hDFCGF Assay for Matrix Metallopeptidase 1 (MMP1) Biomarker Activity (AID 2283064); details: primary human foreskin fibroblasts; actives raise or lower the signal
# Procedure, shortened: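 Primary human foreskin fibroblasts exposed to chemicals for 24 h; MMP1 measured by ELISA. Cytotoxicity tracked by SRB staining in parallel cultures; bidirectional fit relative to DMSO.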
# [14] = read-out: Vascular cell adhesion molecule 1 (VCAM1), VCAM1 (gene 7412); test: BSK_hDFCGF_VCAM1: BioMAP Diversity Plus: hDFCGF Assay for Vascular cell adhesion molecule 1 (VCAM1) Biomarker Activity (AID 2283065); details: primary human foreskin fibroblasts; actives raise or lower the signal;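 on AC50: VCAM-1 protein level quantified by ELISA after 24 h chemical exposure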
# Procedure, shortened: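 Measured after 24 h chemical treatment of primary human skin fibroblasts, VCAM-1 was detected by ELISA and concentration-response analysed in both directions versus DMSO vehicle.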
# [15] = read-out: Plasminogen activator inhibitor-1 (PAI1), SERPINE1 (gene 5054); test: BSK_hDFCGF_PAI1: BioMAP Diversity Plus: hDFCGF Assay for Plasminogen activator inhibitor-1 (PAI1) Biomarker Activity (AID 2283066); details: primary human foreskin fibroblasts; actives raise or lower the signal
# Procedure, shortened: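 Human foreskin fibroblasts in the hDFCGF system were dosed with compound for 24 h; PAI-1 was quantified by ELISA. Bidirectional curve fitting used DMSO as negative control and baseline.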
# [16] = read-out: Intercellular Adhesion Molecule 1 (ICAM1), ICAM1 (gene 3383); test: BSK_KF3CT_ICAM1: BioMAP Diversity Plus: KF3CT Assay for Intercellular Adhesion Molecule 1 (ICAM1) Biomarker Activity (AID 2283067); details: primary human keratinocytes with fibroblasts; actives raise or lower the signal
# Procedure, shortened: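 Bidirectional curve fitting against a DMSO baseline was applied to ICAM-1 ELISA signal from primary human skin co-cultures harvested 24 h after treatment, with SRB staining of parallel wells for overt cytotoxicity.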
# [17] = read-out: Interferon-gamma inducible Protein 10 (IP10), CXCL10 (gene 3627); test: BSK_KF3CT_IP10: BioMAP Diversity Plus: KF3CT Assay for Interferon-gamma inducible Protein 10 (IP10) Biomarker Activity (AID 2283068); details: primary human keratinocytes with fibroblasts; actives raise or lower the signal
# Procedure, shortened: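 Human keratinocyte plus foreskin fibroblast primary co-culture exposed to test chemical for 24 h; IP-10 measured by ELISA. Concentration-response fitted bidirectionally against DMSO control as baseline.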
# [18] = BSK_KF3CT_SRB: Viability Assessment in the BioMAP Diversity Plus: KF3CT Assay (AID 2283069); details: primary human keratinocytes with fibroblasts;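 further: total protein by sulforhodamine B staining as a cytotoxicity measure; fitted for both signal gain and loss against DMSO baseline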
# Procedure, shortened: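 Human keratinocyte and foreskin fibroblast co-culture exposed to chemical for 24 h. Total protein measured in parallel cultures by 0.1% sulforhodamine B staining after 10% TCA fixation, read at 560 nm; bidirectional fit relative to DMSO.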
structure (smiles),measurement,setting,value
CN1CSC(=S)N(C)C1,outcome,[1],inactive
same,outcome,[2],inactive
same,outcome,[3],inactive
same,outcome,[4],inactive
same,AC50,[5],20 µM (active)
same,outcome,[6],inactive
same,outcome,[7],inactive
same,outcome,[8],inactive
same,AC50,[9],10.6 µM (active)
same,outcome,[10],inactive
same,outcome,[11],inactive
same,AC50,[12],14.1 µM (active)
same,outcome,[13],inactive
same,AC50,[14],9.28 µM (active)
same,AC50,[15],24.2 µM (active)
same,outcome,[16],inactive
same,outcome,[17],inactive
same,outcome,[18],inactive
CCOC1Oc2ccc(OS(C)(=O)=O)cc2C1(C)C (stereo not given),outcome,[1],inactive
same,outcome,[2],inactive
same,outcome,[3],inactive
same,outcome,[4],inactive
same,outcome,[5],inactive
same,outcome,[6],inactive
same,outcome,[7],inactive
same,outcome,[8],inactive
same,outcome,[9],inactive
same,outcome,[10],inactive
same,outcome,[11],inactive
same,outcome,[12],inactive
same,outcome,[13],inactive
same,outcome,[15],inactive
same,outcome,[16],inactive
same,outcome,[17],inactive
same,outcome,[18],inactive
O=[N+]([O-])/N=C1\NCCN1Cc1ccc(Cl)nc1,outcome,[1],inactive
same,outcome,[2],inactive
same,outcome,[3],inactive
same,outcome,[4],inactive
same,outcome,[5],inactive
same,outcome,[6],inactive
same,outcome,[7],inactive
same,outcome,[8],inactive
same,outcome,[9],inactive
same,outcome,[10],inactive
same,outcome,[11],inactive
same,outcome,[12],inactive
same,outcome,[13],inactive
same,outcome,[15],inactive
same,outcome,[16],inactive
same,outcome,[17],inactive
same,outcome,[18],inactive
[2H]C1([2H])[n+]2ccccc2-c2cccc[n+]2C1([2H])[2H],outcome,[1],inactive
same,outcome,[2],inactive
same,outcome,[3],inactive
same,outcome,[4],inactive
same,outcome,[5],inactive
same,AC50,[6],1.16 µM (active)
same,outcome,[7],inactive
same,outcome,[8],inactive
same,outcome,[9],inactive
same,outcome,[10],inactive
same,outcome,[11],inactive
same,outcome,[12],inactive
same,AC50,[13],3.17 µM (active)
same,outcome,[15],inactive
same,outcome,[16],inactive
same,AC50,[17],4.43 µM (active)
same,outcome,[18],inactive
COc1nn(CSP(=S)(OC)OC)c(=O)s1,outcome,[1],inactive
same,outcome,[2],inactive
same,outcome,[3],inactive
same,outcome,[4],inactive
same,outcome,[5],inactive
same,outcome,[6],inactive
same,outcome,[7],inactive
same,outcome,[8],inactive
same,outcome,[9],inactive
same,outcome,[10],inactive
same,outcome,[11],inactive
same,outcome,[12],inactive
same,outcome,[13],inactive
same,outcome,[14],inactive
same,outcome,[15],inactive
same,outcome,[16],inactive
same,outcome,[17],inactive
same,outcome,[18],inactive
COP(=O)(OC)OC=C(Cl)Cl,outcome,[1],inactive
same,outcome,[2],inactive
same,outcome,[3],inactive
same,outcome,[4],inactive
same,outcome,[5],inactive
same,outcome,[6],inactive
same,outcome,[7],inactive
same,outcome,[9],inactive
same,outcome,[10],inactive
same,outcome,[11],inactive
same,outcome,[12],inactive
same,outcome,[13],inactive
same,outcome,[15],inactive
same,outcome,[16],inactive
same,outcome,[17],inactive
same,outcome,[18],inactive
O=C(O)COc1ccc(Cl)cc1Cl,outcome,[1],inactive
same,outcome,[2],inactive
same,outcome,[3],inactive
same,outcome,[4],inactive
same,outcome,[5],inactive
same,outcome,[6],inactive
same,outcome,[7],inactive
same,outcome,[8],inactive
same,outcome,[9],inactive
same,outcome,[10],inactive
same,outcome,[11],inactive
same,outcome,[12],inactive
same,outcome,[13],inactive
same,outcome,[15],inactive
same,outcome,[16],inactive
same,outcome,[17],inactive
same,outcome,[18],inactive
CC(C)(C)C(O)/C(=C\c1ccc(Cl)cc1Cl)n1cncn1 (stereo not given),outcome,[1],inactive
same,AC50,[2],15 µM (active)
same,outcome,[3],inactive
same,outcome,[4],inactive
same,outcome,[5],inactive
same,outcome,[6],inactive
same,outcome,[7],inactive
same,outcome,[8],inactive
same,AC50,[9],26.5 µM (active)
same,AC50,[10],20 µM (active)
same,AC50,[11],25.7 µM (active)
same,outcome,[12],inactive
same,outcome,[13],inactive
same,AC50,[15],9.85 µM (active)
same,AC50,[16],34.4 µM (active)
same,AC50,[17],29.7 µM (active)
same,AC50,[18],20 µM (active)
CNC(=O)CSP(=S)(OC)OC,outcome,[1],inactive
same,outcome,[2],inactive
same,outcome,[3],inactive
same,outcome,[4],inactive
same,outcome,[5],inactive
same,outcome,[6],inactive
same,outcome,[7],inactive
same,outcome,[8],inactive
same,outcome,[9],inactive
same,outcome,[10],inactive
same,outcome,[11],inactive
same,outcome,[12],inactive
same,outcome,[13],inactive
same,outcome,[15],inactive
same,outcome,[16],inactive
same,outcome,[17],inactive
same,outcome,[18],inactive
N#CN,outcome,[1],inactive
same,outcome,[2],inactive
same,outcome,[3],inactive
same,outcome,[4],inactive
same,outcome,[5],inactive
same,outcome,[6],inactive
same,outcome,[7],inactive
same,outcome,[8],inactive
same,outcome,[9],inactive
same,outcome,[10],inactive
same,outcome,[11],inactive
same,outcome,[12],inactive
same,outcome,[13],inactive
same,outcome,[15],inactive
same,outcome,[16],inactive
same,outcome,[17],inactive
same,outcome,[18],inactive
CCS(=O)(=O)c1cccnc1S(=O)(=O)NC(=O)Nc1nc(OC)cc(OC)n1,outcome,[1],inactive
same,outcome,[2],inactive
same,outcome,[3],inactive
same,outcome,[4],inactive
same,outcome,[5],inactive
same,outcome,[6],inactive
same,outcome,[7],inactive
same,outcome,[8],inactive
same,outcome,[9],inactive
same,outcome,[10],inactive
same,outcome,[11],inactive
same,outcome,[12],inactive
same,outcome,[13],inactive
same,outcome,[14],inactive
same,outcome,[15],inactive
same,outcome,[16],inactive
same,AC50,[17],0.266 µM (active)
same,outcome,[18],inactive
CCC(C)Nc1c([N+](=O)[O-])cc(C(C)(C)C)cc1[N+](=O)[O-] (stereo not given),outcome,[1],inactive
same,outcome,[2],inactive
same,outcome,[3],inactive
same,outcome,[4],inactive
same,outcome,[5],inactive
same,outcome,[6],inactive
same,AC50,[7],33 µM (active)
same,outcome,[8],inactive
same,AC50,[9],21.5 µM (active)
same,AC50,[10],32.9 µM (active)
same,outcome,[11],inactive
same,outcome,[12],inactive
same,outcome,[13],inactive
same,AC50,[14],15.4 µM (active)
same,AC50,[15],5.08 µM (active)
same,outcome,[16],inactive
same,outcome,[17],inactive
same,outcome,[18],inactive
O=C(NC(=O)c1c(F)cccc1F)Nc1ccc(OC(F)(F)C(F)OC(F)(F)F)c(Cl)c1 (stereo not given),outcome,[1],inactive
same,outcome,[2],inactive
same,outcome,[3],inactive
same,outcome,[4],inactive
same,outcome,[5],inactive
same,outcome,[6],inactive
same,outcome,[7],inactive
same,outcome,[8],inactive
same,outcome,[9],inactive
same,outcome,[10],inactive
same,outcome,[11],inactive
same,outcome,[12],inactive
same,outcome,[13],inactive
same,outcome,[14],inactive
same,outcome,[15],inactive
same,outcome,[16],inactive
same,outcome,[17],inactive
same,outcome,[18],inactive
